# In PubChem BioAssay (Tox21):
# Unmarked numbers belong to inactive results. Inconclusive results are not listed. A call without a number means that no potency is given here. Activity calls are given as the source filed them. Unless noted, calls follow the shape of the dose curve; as a rule, active = well fitted curve in the direction sought with a large enough effect in the repeat runs; inconclusive = weak or mixed curves; inactive = no such curve, though single readings can be large; an effect the other way counts as inactive or inconclusive.
# Experiments:
# [1] = qHTS assay for small molecules that induce genotoxicity in human embryonic kidney cells expressing luciferase-tagged ATAD5 (AID 651632); also: nearly all actives have a fitted effect of over 15% in size
# How it was run: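 ATAD5-luc HEK293T, 2,000 cells/well; cpd or DMSO pin-transferred; 16 hr, 37C/5% CO2; Amplite 30 min RT; luminescence.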
# [2] = qHTS assay for small molecule agonists of the p53 signaling pathway - cell viability (AID 651633; calls by dose curve;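 also: p53RE-bla HCT reporter cells with a stable beta-lactamase p53 reporter; series mostly up to about 83 µM; nearly all actives have a fitted effect of over 30% in size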)
# How it was run: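 p53RE-bla cells were treated with compound for 16 hours at 37 C. Cytotoxicity was then measured as CellTiter-Glo luminescence after 30 min at room temperature.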
# [3] = qHTS assay for small molecules that induce genotoxicity in human embryonic kidney cells expressing luciferase-tagged ATAD5 - cell viability (AID 651634; calls by dose curve; also: nearly all actives have a fitted effect of over 25% in size)
# How it was run: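 Fluorescence from CellTiter-Fluor, reporting protease activity within live cells, served as the viability read-out. HEK293T cells carrying luciferase-tagged ATAD5 had been treated with compound for 15.5 hr at 37C.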
# [4] = qHTS assay for small molecule disruptors of the mitochondrial membrane potential - cell viability (AID 720634; calls by dose curve;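 also: human HepG2 liver cancer cells; series mostly up to about 83 µM; nearly all actives have a fitted effect of over 20% in size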)
# How it was run: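 Cells: HepG2, 2,000/well, attached overnight. Compound 1 hr, 37 C/5% CO2. +m-MPI dye, +CellTiter-Glo 30 min RT. Readout: luminescence (ATP).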
# [5] = qHTS assay for small molecule disruptors of the mitochondrial membrane potential (AID 720635); also: potency is read from the fitted curve at half-maximal effect
# How it was run: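 HepG2 cells exposed to compound 1 hr at 37C, then Mito-MPS dye 30 min. Ratio read of aggregate (540/590 nm) versus monomer (490/535 nm) fluorescence.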
# [6] = qHTS assay to test for compound auto fluorescence at 590 nm (red) in HepG2 cells (AID 720674)
# How it was run: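 Seeding: 2,000 HepG2 cells/well, MEM/10% FBS, overnight 37 C. Dosing: compound vs DMSO. Incubation: 1 hr, 37 C, 5% CO2. Read: fluorescence 540 ex/590 em, Rose Bengal sodium as red reference.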
# [7] = qHTS assay to test for compound auto fluorescence at 535 nm (green) in HepG2 cells (AID 720675)
# [8] = qHTS assay to test for compound auto fluorescence at 460 nm (blue) in HEK293 cells (AID 720678)
# How it was run: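 HEK293 cells (2,000/well, medium with 10% dialyzed FBS) attached 4-5 hr, then exposed to compound overnight at 37C, 5% CO2. Blue fluorescence read at 405/460 nm, with triamterene as reference fluorophore.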
# [9] = qHTS assay for small molecule agonists of the p53 signaling pathway (AID 651631; calls by dose curve; also: nearly all actives have a fitted effect of over 15% in size)
# How it was run: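 Beta-lactamase reporter activity under p53 response elements was quantified in HCT-116 cells by FRET fluorescence, following 16 h incubation with test compounds at 37 °C and 2 h substrate development at room temperature.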
# [10] = qHTS assay to test for compound auto fluorescence at 590 nm (red) in HEK293 cells (AID 720679)
# How it was run: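 HEK293 cells (2,000/well, 10% dialyzed FBS) attached 4-5 hr, then dosed with compound or DMSO and incubated overnight at 37C, 5% CO2. Red fluorescence read at 540/590 nm, Rose Bengal sodium as reference fluorophore.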
SMILES,outcome [1],outcome [2],Potency [3],outcome [4],Potency [5],outcome [6],outcome [7],outcome [8],outcome [9],outcome [10]
CCCC(=O)OCCC(C)CCC=C(C)C (configuration not stated),inactive,inactive,inactive,inactive,inactive,inactive,inactive,inactive,,
COC(=O)CCCCC(=O)O,,,inactive,inactive,,inactive,inactive,inactive,inactive,inactive
OC[C@H]1O[C@@H](O[C@@H]2[C@@H](CO)O[C@](O)(CO)[C@H]2O)[C@H](O)[C@@H](O)[C@H]1O,,inactive,inactive,inactive,inactive,inactive,inactive,inactive,inactive,inactive
CC(=O)O[C@@H]1CC2CCC1(C)C2(C)C (some centres not stated),,,inactive,inactive,inactive,inactive,,inactive,inactive,inactive
CCO[Si](CC)(OCC)OCC,,inactive,inactive,inactive,61.1 µM (active),,,inactive,inactive,inactive
CC(C)COC(=O)c1ccccc1,,inactive,inactive,inactive,inactive,inactive,inactive,inactive,inactive,inactive
CC/C(C)=N\O[Si](C)(O/N=C(\C)CC)O/N=C(\C)CC,,,inactive,inactive,inactive,inactive,,inactive,inactive,inactive
CCCCC1CCC(O)CC1 (configuration not stated),,,inactive,inactive,inactive,,inactive,inactive,inactive,inactive
CCCCCCCCCOC(=O)CCCCC(=O)OCCCCCCC,,inactive,inactive,inactive,,inactive,,inactive,inactive,
C=C(C)c1cccc(C(C)(C)N=C=O)c1,,inactive,inactive,inactive,,inactive,inactive,inactive,inactive,
O=[N+]([O-])c1c(Cl)cc(Cl)cc1Cl,,inactive,inactive,inactive,inactive,inactive,inactive,inactive,inactive,inactive
CCO,,,inactive,inactive,,inactive,inactive,inactive,inactive,inactive
Cc1ccnc(N)c1,,inactive,inactive,inactive,inactive,inactive,,inactive,inactive,inactive
CSc1cnccn1,,,inactive,inactive,inactive,inactive,inactive,inactive,inactive,inactive
N[C@@H](Cc1ccc(O)cc1)C(=O)O,inactive,inactive,inactive,inactive,inactive,inactive,inactive,inactive,,
CC1(C)Oc2ccc(C#N)cc2[C@@H](N2CCCC2=O)[C@@H]1O,,inactive,inactive,inactive,inactive,inactive,inactive,inactive,inactive,inactive
CC12CCC(C1)C(C)(C)C2O (configuration not stated),inactive,inactive,inactive,inactive,inactive,,,inactive,,inactive
C/C=C(\C)C(=O)OCCc1ccccc1,inactive,inactive,inactive,inactive,,inactive,inactive,inactive,,
O=C(CCCCC(=O)Nc1c(I)cc(I)c(C(=O)O)c1I)Nc1c(I)cc(I)c(C(=O)O)c1I,inactive,inactive,inactive,inactive,inactive,,inactive,inactive,,inactive
CN(C)C(C)(C)CO,inactive,inactive,inactive,inactive,inactive,inactive,,inactive,,inactive
Cc1c(C(=O)c2c[nH]n(C)c2=O)ccc(S(C)(=O)=O)c1C1=NOCC1,inactive,inactive,inactive,inactive,,inactive,inactive,inactive,,inactive
CC1(C)O[C@H]2CC(=O)OC[C@]23[C@H]2CC[C@@]4(C)[C@H](c5ccoc5)OC(=O)[C@H]5O[C@]54[C@]2(C)C(=O)C[C@@H]13,inactive,inactive,inactive,inactive,inactive,inactive,inactive,inactive,,inactive
Cc1ccc(N)cc1S(=O)(=O)O,inactive,inactive,inactive,inactive,,inactive,inactive,inactive,,inactive
CC(=O)OC(C)=O,inactive,inactive,inactive,inactive,,inactive,,inactive,,inactive
CC1CC(=O)CC(C)(C)C1 (configuration not stated),inactive,inactive,inactive,inactive,,inactive,inactive,inactive,,inactive
COC(=O)c1ccccc1C(=O)O,inactive,inactive,inactive,inactive,inactive,,,inactive,,
Cc1c(Cl)cccc1Cl,inactive,inactive,inactive,inactive,,inactive,inactive,inactive,,inactive
